From PubChem BioAssay
Shown is part of a subset that was picked to be rich in hits.
Peg3 imprint = qHTS Assay for Compounds that Induce Erasure of Genomic Imprints; mouse ES Peg3-LacZ reporter, beta-gal luminescence, 40 h; Potency, µM (top dose mostly 60.7 µM), inactives show at the highest dose activity change, positive = activation, most hits filed as activators; 110,000 compounds, 0.02% hits; AID 1948, 2009; also: potency is read from the fitted curve at half-maximal effect
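Readout: BetaGlo luminescence (5 min, room temp) for LacZ from the normally silent maternal Peg3 allele in female Peg3LacZ-Neo ES cells. Cells 300/well, 40 h, 37C, 5% CO2. Data normalized per plate to negative controls.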
IkB signaling = IkB Signaling; 110,000 compounds, 0.04% hits; ABC-DLBCL IkBa-CBG/CBR dual luciferase ratio, 4 h; response scale: scaled: untreated 0%, proteasome inhibitor 100%; Potency, µM (series often up to 57.1 µM), without a hit: at the highest dose IkBa stabilization activation; AID 445, 2006; active = well fitted curve in the direction sought with a large enough effect in the signal ratio, not every such curve was filed as active; inconclusive = small, poorly fitted or top-dose-only effect, or a change in a side signal; the % refers to the signal ratio;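 also: potency is read from the fitted curve at half-maximal effect; the direction sought is a rising ratio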
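In this assay, an IκBα–CBG68 fusion accumulates when IKK-driven degradation is blocked; native CBR normalizes for cell number. OCI-Ly3 cells were treated 4 h with compound and doxycycline, then green and red light read after Chroma-Glo addition.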
CRE-bla Fsk = Cell signaling CRE-BLA (Fsk stim); CHO CRE-bla reporter (cAMP response element driving beta-lactamase), forskolin EC10, beta-lactamase ratio; Potency, µM (highest dose often 38.2 µM), for inactives: top-dose activity change, negative = inhibition, most hits filed as activators; 71,000 compounds, 2.5% hits; AID 662, 2007; active = well fitted activation curve with a large enough effect in the signal ratio, with a control signal flat, not every such curve was filed as active; inconclusive = small, poorly fitted or top-dose-only effect, or effect the other way, or a change in a side signal; the % refers to the signal ratio; also: potency is read from the fitted curve at half-maximal effect; % of control where 0% means no effect
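Cells were plated overnight at 37 °C, exposed to compound titrations plus EC10 NKH 477 for 3 h, then given CCF4 dye for 2 h at room temperature. Blue/green (460/530 nm) ratio was converted to %Activity and AC50 values calculated.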
GFP derepression = qHTS Assay for Epigenetic Modulators; mouse C127i GFP locus derepression, cytometry, 30 h; Potency, µM (doses to about 46.1 µM), inactives show at the highest dose GFP derepression (activation); 68,000 compounds, 0.09% hits; AID 597, 2007; also: % of control where 0% means no effect
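Murine C127i mammary cells carrying a silenced, stably integrated CMV-driven GFP reporter were treated with compound for 30 hours at 37 C. After PBS washes, GFP-positive cells were counted by laser-scanning microplate cytometry.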
HBB splicing = qHTS Assay for Modulators of Hemoglobin Beta Chain Splicing | HBB splicing reporter cell assay, activation; EGFP reporter with mutant IVS2-654 intron; response scale: normalised to 500 nM splice-correcting PNA | Potency, µM (highest dose often 46.1 µM), inactives show at the top dose activation, hits mostly activators | 65,000 compounds, 0.06% hits; also: potency is read from the fitted curve at half-maximal effect; 0% is about no effect
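Compounds were applied for 2 days to HeLa EGFP-654 cells, 500/well in Optimem with 2% FCS. The reporter's EGFP is disrupted by mis-splicing of beta-globin intron IVS2-654. Readout: summed well GFP fluorescence from 488 nm laser scanning; reference was 500 nM antisense […] 654 PNA.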
The depositor's hits bear a star; ? = inconclusive; / = no result given; [ ] = remark or other dose. Unless noted, calls follow the shape of the dose curve; as a rule, active = well fitted curve in the direction sought with a large enough effect; inconclusive = small, poorly fitted or top-dose-only effect, or another doubt; inactive = no such curve, though single readings can be large; an effect the other way counts as inactive or inconclusive.

SMILES | Peg3 imprint | IkB signaling | CRE-bla Fsk | GFP derepression | HBB splicing
COc1ccc(Cl)cc1NC(=O)c1cc(S(=O)(=O)NC2CCCCCC2)ccc1F | 29%[10.9 µM] | ? | / | / | /
CC(C)c1cccc(C(C)C)c1NS(=O)(=O)c1cccs1 | 17%[10.9 µM] | 0% | / | / | /
O=C(CSc1nnc(-c2ccccc2)c(-c2ccccc2)n1)NC1CCCC1 | -9%[10.9 µM] | ? | / | / | /
CN(C)c1ncc2nc(-c3cn(C)c4ccccc34)c(=O)n(C[C@H]3CCCO3)c2n1 | ? | -1%[11.4 µM] | 2µM* | -3%[9.22 µM] | 7%
Cc1cccc(N=c2oc3cc(O)ccc3cc2C(N)=O)c1 | -96% | ? | 13µM* | 1% | -1%
Cc1c(C(=O)OC2CCCCC2)[nH]c2c1C(=O)CC(c1ccccc1)C2 (centres undefined) | -18%[10.9 µM] | ? | / | / | /
COc1ccc(OC)c(C2=Nn3c(nnc3-c3ccco3)SC2)c1 | / | / | / | 23%[20.6 µM] | /
COc1ccc(NC(=O)Cc2csc(COc3cccc(C)c3)n2)cc1OC | -20%[10.9 µM] | ? | / | / | /
Cc1cc2n(n1)C(c1ccccc1Cl)Nc1ccccc1-2 (centres undefined) | 1% | -2% | 13µM* | 1% | 1%
CN(C)c1ccc(-c2cncnc2NCCN2CCOCC2)cc1 | -32% | 1%[11.4 µM] | 17% | -3%[9.22 µM] | 0%
OCCSc1nc(-c2cccnc2)nc2ccccc12 | -11% | -8% | 6.3µM* | -2% | 1%[1.84 µM]
COCCCNC(=O)c1ccc2c(c1)N=C(C)c1c(C)ccc(C)c1S2 | -27%[10.9 µM] | 1% | / | / | /
COC(=O)c1ccc(C)c(NS(=O)(=O)c2ccc(OC)cc2)c1 | -15% | 4% | 0.5µM* | 0% | 0%[0.0738 µM]
O=C(NCc1ccc(Cl)cc1)C(=O)NCC(c1ccc2c(c1)OCO2)N1CCOCC1 (centres undefined) | 12%[10.9 µM] | 2% | / | / | /
CS(=O)(=O)N1CCCC(C(=O)NCc2ccc(F)cc2Cl)C1 (centres undefined) | -1% | -1% | 10µM* | 3% | 0%
O=C(CSc1ncnc2sc3c(c12)CCCCC3)NCc1ccco1 | -22% | ? | 13µM* | 3% | 0%
CCNc1ncc2nc(C)c(=O)n(C)c2n1 | 5% | -1%[11.4 µM] | ? | 0%[9.22 µM] | 2%
CCCn1c(=O)n(C)c(=O)c2c(SCc3cc(C(C)=O)ccc3OCC)nc(C3CC3)nc21 | -17% | -1% | 2µM* | -2% | 0%[1.84 µM]
COc1ccccc1C(=O)c1c(N)c(-c2nc(-c3ccccc3)cs2)c2ccccn12 | -10%[10.9 µM] | ? | / | / | /
COc1nc(Nc2ccc(OC)c(Cl)c2)nc(OC)n1 | 7% | -4% | 10µM* | 6% | -1%
Cc1nc(CSc2nc3[nH]ncc3c(=O)n2-c2ccccc2)cs1 | 3% | -1% | ? | 9% | 0%
CCC1CCCCN1CC(=O)Nc1cc(C)nn1-c1nc(C)cc(C)n1 (centres undefined) | -17% | 0% | 2.5µM* | 0% | -1%
CCc1cccc(NC(=O)C2CCN(C(=O)c3cnn(-c4ccccc4)c3-n3cccc3)CC2)c1 | -15%[10.9 µM] | ? | / | / | /
Cc1csc2nc(CSc3nc4ccccc4o3)c(Br)n12 | -25% | ? | 2.5µM* | 1% | 0%[57.5 µM]
c1cncc(-c2nc(NCc3ccco3)c3ccccc3n2)c1 | 7% | ? | ? | 0% | ?
Cn1c(=O)c2c(nc(NC3CCCCC3)n2Cc2ccccc2)n(C)c1=O | -19% | ? | 10µM* | / | -1%
Cc1cccc(-c2cc3nc4c(c(N5CCCC(O)C5)n3n2)CCC4)c1 (centres undefined) | -10% | ? | 13µM* | -2% | 0%[57.5 µM]
Nc1ccc2nc(-c3ccc(Cl)cc3)[nH]c2c1 | -79% | ? | ? | / | 0%
Cc1nn(C)c(C)c1CN(C)C(=O)c1cc2nc(-c3ccco3)cc(C(F)(F)F)n2n1 | -17% | 2% | ? | -1% | 0%
